The campaign covered roughly 2,400 compounds. About 40 (2%) were called active. Roughly 1% stayed inconclusive and do not appear here.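 The calls were made as follows: active = inhibition at or above 60%; inconclusive = inhibition from 0% up to below 60%; inactive = no inhibition observed.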 The sample as a whole holds a higher share of actives than the screen did.

This passage reports inhibition results from PubChem BioAssay AID602289 (National Center for Advancing Translational Sciences (NCATS), 2012).

The assay in a line: qHTS Assay for Small Molecule Inhibitors of Mitochondrial Division or Activators of Mitochondrial Fusion: Hit Validation in Malachite Green Assay.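 As to inhibition: plate controls were DMSO wells with GTPase for no effect and protein-free buffer wells for full effect.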 To be noted: purified GTPase, malachite green phosphate release, A650; stronger effect = higher value. An excerpt:
The budding yeast S. cerevisiae is a powerful system to study mitochondrial fusion. Unlike other organisms, yeast cells without functional mitochondrial DNA (mtDNA) can be propagated and studied as long as they maintain a mitochondrial compartment and are provided with a fermentable carbon source. When mitochondrial fusion is blocked in yeast, mitochondrial tubules rapidly fragment and division continues unopposed. Under conditions where fusion is compromised in mammalian cells, nearly identical changes in mitochondrial structure have been observed. Thus, these findings indicate that steady state mitochondrial structure in cells is a characteristic and specific indicator of fusion activity. Mounting evidence has pointed to a connection between mitochondrial dynamics and apoptosis in mammalian cells. These studies indicate that in mammalian cells mitochondrial dynamics are more integrated into cellular processes than in yeast cells and have evolved not only to distribute the organelle but also to aid in the regulation of cellular homeostasis. Mitochondrial fusion proteins attenuate apoptosis by inhibiting the release of cytochrome c from mitochondria, in part by controlling cristae structures. Thus, small molecules that inhibit mitochondrial fusion may promote apoptosis and potentially act as novel chemotherapeutics and stimulation of apoptosis has become an attractive target of anti-cancer therapies. To identify inhibitors of mitochondrial division, we exploit the growth phenotypes of mitochondrial fusion-defective mutants. The temperature sensitive fusion alleles, such as fzo1-1 and mgm1-5, cause mitochondrial membranes to fragment in cells under non-permissive conditions and cells lose mtDNA, and are unable to grow in the presence of non-fermentable carbon source glycerol. Inhibiting mitochondrial division rescues growth. The hits were tested by the assay provider in a malachite green assay. NIH Chemical Genomics Center [NCGC] NIH Molecular Libraries Probe Production Centers Network [MLPCN] MLPCN Grant: MH081279 Assay Submitter (PI): Jodi M. Nunnari
Malachite Green Reagent Malachite Green carbinol base- Aldrich 229105 Ammonium molybdate - Sigma A7302 For 100 mL Malachite Green reagent in 1N HCl 16 mL conc. HCL + 32 mL H20 = 48 mL 4N HCl 34 mg malachite green base into 40 mL 1N HCl (10 mL 4N HCl + 30 mL H20) 1 g ammonium molybdate in 15 mL 4N HCl Mix Solutions together. Bring up to […] with H2O. Filter using a 0.2 um tissue culture filter unit (has plastic bottle attached) store at 4 masculine C. (Avoid Glassware/Plastics washed in detergent. Mix solutions in 50 mL conical vials.) For 20 uL reaction volume 1.0 uL Test Drug or DMSO: Added first to each well […]: 25 mM Hepes/Pipes pH 7.0 (H/P) 2.0 uL: 50 mM MgCl2 (final 5mM) 2.32 uL: 1 M NaCl (with contributing protein salt, Final = 150mM) 13.4 uL per reaction. Can be mixed in larger volume (Mini Master Mix) 1.6 uL: Protein 7.5 uM or Protein Freezing Buffer. (Final = 0.6uM) After Protein Added to mini Master Mix, 15ul Total Master Mix added to each well with drug. 4 uL: 500 uM GTP (Final = 100uM), Dilute with 25 mM H/P, store on ice. 20 uL Total Volume Make Master Mix: (Calculate desired reactions and add a few for multi-channel pipetting volume). Multiply the number of desired reactions by 13.4 uL for total Mini Master volume. Multiply the number of desired reactions by 1.6 uL for total Protein volume. Mix, and keep on ice until added to wells. Add 15 uL of Master Mix to each reaction well, incubate with drug for 10 min. For Positive (No Drug) controls add 15 uL Master Mix to wells with only 1 uL DMSO. Make PFB (Protein Freezing Buffer) (no Protein) Master Mix. Multiply the number of desired reactions by 13.4 uL for total Mini Master volume. Multiply the number of desired reactions by 1.6 uL for total PFB volume. Mix, and keep on ice until added to wells Add 10 uL of PFBMaster Mix to each Phosphate Standards well, and 15 uL to each negative control well with DMSO. […]
For `Clc1ccc(C[n+]2csc3ccccc32)cc1`, the inhibition is 71.7% (active).

For the compound `CCC(C)N1C(=O)S/C(=C/c2ccc(N3CCOCC3)cc2C)C1=O` (stereo not drawn), the inhibition entry was “inactive”.

As to `O=C(Nc1cccc(-c2nc3ccccc3s2)c1)c1cccs1`, the inhibition entry was “inactive”. Turning to `CCOC(=O)c1sc(NC(=O)c2ccco2)c(C#N)c1C`, the inhibition entry was “inactive”.

For `CC(C)n1c(C(=O)OCC(=O)NCc2ccc3c(c2)OCO3)cc2sccc21`, the inhibition entry is “inactive”.

As for `CCOC(=O)c1sc(NC(=O)C2=COCCO2)c(C#N)c1C`, the inhibition was 100% (active).

With `CC(C)n1c(O)c(N=NC(=O)C2COc3ccccc3O2)c2ccccc21` (stereo not drawn), the inhibition result is “inactive”. As for `COc1ccc(C(=O)Nc2cc3c(cc2N2CCCCC2)n(C)c(=O)n3C)cc1OC`, the inhibition entry is “inactive”. As to `C=CCc1c(C)nc(-c2ccccc2)nc1Nc1ccc(O)cc1`, the inhibition result is “inactive”. `COc1ccc(OC)c(/C=C2\SC(N3CCCC(C)C3)=NC2=O)c1` (stereo not drawn): the inhibition is 66.7% (active). As to `Fc1cccc(CNc2ncnc3ccc(-c4ccc5c(c4)OCO5)cc23)c1`, the inhibition result was “inactive”. For the compound `O=C(Nc1nc(-c2cccs2)cs1)c1cccc(S(=O)(=O)N2CCCCC2)c1`, the inhibition entry was “inactive”.

`CCOc1ccc2nc(NC(=O)Nc3cccs3)sc2c1`: the inhibition result is “inactive”.

For `CCc1nnc(NC(=O)C2c3ccccc3Oc3ccccc32)s1`, the inhibition entry is “inactive”. On to `CCCCC(c1nnnn1CC1CCCO1)N1CCN(c2nc3ccccc3s2)CC1` (stereo not drawn), for which the inhibition result is “inactive”.

Take `O=C(Nc1ccc(Cl)cc1C(=O)Nc1ccccn1)c1ccco1`: the inhibition entry is “inactive”. Regarding `CC1=C(C(=O)OCc2ccccc2)C(/C=C/c2ccccc2)N2C(=O)CCSC2=N1` (stereo not drawn), the inhibition result is “inactive”. Next, `CN(C)c1cccc(NC(=O)c2ccco2)c1`: “inactive”; `CC(=O)c1cccc(NC(=O)c2ccc(-c3ccccc3[N+](=O)[O-])o2)c1`: “inactive”; `COc1cccc(COc2ccc3c(C)cc(=O)oc3c2)c1`: “inactive”. Take `COc1ccc(C2=NOC(Cn3nc(C(=O)NCc4ccco4)cc3-c3ccccc3)C2)cc1` (stereo not drawn): the inhibition entry is “inactive”.

Turning to `CCOC(=O)c1sc(NC(=O)c2ccncc2)c(C#N)c1C`, the inhibition is 104% (active). As for `O=C(Nc1cc(-c2ccccc2)cs1)c1ccco1`, the inhibition entry is “inactive”. For `Cc1ccc2c(=O)cc(C(=O)NCc3ccccc3)oc2c1C`, the inhibition entry is “inactive”. The same measure for `CC(C)(C)c1ccc(/C=C/C(=O)Nc2ncccn2)cc1`: “inactive”.

On to `c1ccc(-c2nnc3sc(-c4csc5c4CCCC5)nn23)cc1`, for which the inhibition was 99.9% (active). Regarding `Cc1cc2nc3s/c(=C/c4ccc(-c5ccccc5C(=O)O)o4)c(=O)n3c2cc1C`, the inhibition was 66.8% (active). Regarding `CCC(C)c1ccc(N(CC(=O)NC(C)(C)C)C(=O)CNC(=O)c2cccs2)cc1` (stereo not drawn), the inhibition entry is “inactive”. Take `O=C(COc1cc2oc(=O)cc(-c3ccccc3)c2cc1Cl)NCc1ccccn1`: the inhibition result was “inactive”. On to `CCCCN(CC)c1nc(-c2ccncc2)nc2ccccc12`, for which the inhibition entry was “inactive”. Take `COc1cc(/C=C2\SC(N3CCCCC3)=NC2=O)cc(OC)c1OC`: the inhibition entry was “inactive”. On to `Cc1ccc2c(nc3s/c(=C\c4ccc(-c5ccccc5C(=O)O)o4)c(=O)n32)c1C`, for which the inhibition was 86.5% (active). For the compound `O=c1c2ccccc2sn1-c1cc(S(=O)(=O)N2CCOCC2)ccc1N1CCCC1`, the inhibition was 103% (active).

Regarding `COc1ccc(S(=O)(=O)N(C(=O)c2ccncc2)c2ccc3oc4c(c3c2)CCCC4)cc1`, the inhibition entry was “inactive”. With `Cc1ccc(Cl)cc1N1CCN(C(=O)c2noc(C)c2[N+](=O)[O-])CC1`, the inhibition result is “inactive”. Next, `N/C(=N\OC(=O)c1ccccc1Cl)c1ccc(Cl)cc1`: “inactive”; `O=C(/C=C/c1cccs1)N1CCC2(CC1)Oc1ccc(Cl)cc1C(=O)C21CC(c2cccnc2)=NO1` (stereo not drawn): “inactive”. Consider `COc1ccc2ccccc2c1C(=O)/C=C\c1ccoc1`, for which the inhibition entry was “inactive”. In the case of `COC(=O)[C@@]12CCCCN1[C@H](c1ccc(-c3ccc(OC)cc3)c(OC)c1)[C@@H]1C(=O)N(C)C(=O)[C@@H]12`, the inhibition entry is “inactive”. The same measure for `COc1cccc(-c2nnc(NC(=O)c3ccc4ncsc4c3)o2)c1`: “inactive”; for `CCN(Cc1ccccc1)C(=O)c1oc2ccc(S(=O)(=O)N3CCOCC3)cc2c1C`: “inactive”; for `CC1CCc2nc3ccc(S(=O)(=O)N4CCC(C(=O)NCc5ccccc5Cl)CC4)cc3c(C(=O)O)c2C1` (stereo not drawn): “inactive”. Take `C/C(=N\NC(=O)COc1ccccc1-c1ccccc1)c1ccccn1`: the inhibition is 71.6% (active). Turning to `CCCc1cc(C(N)=O)c(NC(=O)c2ccoc2C)s1`, the inhibition is 101% (active). As for `Cc1ccccc1Nc1nc(N)nc(CSc2nc3ccccc3s2)n1`, the inhibition result is “inactive”. Take `Cc1ccc(C)c(N2CCN(C(=O)c3csc4ccccc34)CC2)c1`: the inhibition entry is “inactive”. As for `C[C@@]12C(=O)N(Cc3ccccc3)CC(=O)N1[C@H]1c3cc(Cl)ccc3OC[C@@H]1[C@@H]2c1ccccc1`, the inhibition entry was “inactive”. The same measure for `COc1ccc(C(=O)CSc2ccc(-c3ccc(C)cc3)nn2)cc1`: “inactive”. For the compound `Cc1occc1C(=O)NC1CCCCCCC1`, the inhibition entry was “inactive”. Regarding `CC(CNc1nc2ccccc2n2cnnc12)c1ccccc1` (stereo not drawn), the inhibition entry was “inactive”.

In the case of `Cc1ccc(C(=O)CSc2nc(C(C)C)nc3ccccc23)cc1`, the inhibition result was “inactive”. As to `O=C1N=C(N2CCN(c3ccccc3)CC2)S/C1=C/c1cccs1`, the inhibition result is “inactive”. Next, `COC(=O)c1sc2nc(C)nc(SCC(=O)C(C)(C)C)c2c1C`: “inactive”.
